Measured values as given in publication PMC5540273 (PLoS ONE, 2017).

Key:
[1] = system: T1, RSK2(Kin.Dom.2-C-terminal)
T1 construct: gene RPS6KA3

[2] = system: T2, RSK3(Kin.Dom.2-C-terminal)
T2 construct: gene RPS6KA2

[3] = system: T3, RSK4(Kin.Dom.2-C-terminal)
T3 construct: gene RPS6KA6

[4] = system: T4, RSK1(Kin.Dom.2-C-terminal)
T4 construct: gene RPS6KA1

[5] = system: RPS6KA5(Kin.Dom.2-C-terminal)
SNARK = system: T5, SNARK
T5 construct: gene NUAK2
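Also: kd values determined as follow-up on hits from a single-replicate KINOMEscan panel screen.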

Q: `Nc1ncnc2[nH]c(-c3ccccc3)nc12` [AH5015] was tested. Which Kd (SNRK) did it give?
A: The Kd was > 10 µM.

Q: For `O=S(=O)(c1ccc(-c2ccnc3[nH]ccc23)cc1)N1CCCC1` [GSK846226], which Kd (ROCK2) is on record?
A: The Kd was 0.35 µM.

Q: For `Nc1nc(-c2nccs2)c(-c2ccnc3ccccc23)s1` [GW693542], which Kd [1] is on record?
A: Its Kd is > 10 µM.

Q: For `Cn1cncc1-c1ccc2ncnc(Nc3ccc(OCc4ccccc4)cc3)c2c1` [GW320571], which Kd (SNRK) is on record?
A: The Kd was 8.7 µM.

Q: For `CSc1nn2c(=O)cc(N3CCOCC3)nc2n1Cc1cccc(C(F)(F)F)c1C` [GSK2363608], which Kd (ROCK2) is on record?
A: Its Kd is 0.082 µM.

Q: `CS(=O)(=O)c1ccc(-c2c(-c3ncn[nH]3)sc(N3CCOCC3)c2C#N)cc1` was tested. Which Kd [2] did it give?
A: The Kd was > 10 µM.

Q: What about the Kd [3] of the same compound?
A: The Kd was > 10 µM.

Q: Which Kd (SLK) does the source give for `CN(C)CCN(C)C(=O)c1cc(-c2ccncc2)c(-c2ccc(Cl)c(O)c2)o1.Cl.Cl` [SB-710397] here?
A: The Kd was 3.6 µM.

Q: How did the Kd [4] turn out when `Cc1ccccc1-n1cnc2c(N)ncnc21` [SKF-97510] was run?
A: Its Kd is > 10 µM.

Q: And the Kd (SLK)?
A: The Kd was > 10 µM.

Q: How did the Kd [5] turn out when `Cc1cccc(-c2cc(Nc3ccncc3)c3ccccc3n2)n1` [GSK223675] was run?
A: The Kd was > 10 µM.

Q: `Fc1cc(Cl)ccc1Nc1ccnc2cc(I)ccc12` [GW551191] was tested. Which Kd [3] did it give?
A: Its Kd is 0.73 µM.

Q: With `CC1=C(C(=O)Nc2cc3cn[nH]c3cc2F)C(c2ccc(C(F)(F)F)cc2)CC(=O)N1` (centres unmarked) [GSK429286] as the compound, how does the Kd (ROCK2) read?
A: The Kd was 0.0027 µM.

Q: What about the Kd (SNARK) of the same compound?
A: The Kd was 0.47 µM.

Q: With `Fc1cc(Cl)ccc1Nc1ccnc2cc(-c3ccc(CN4CCCCC4)o3)ccc12` [GW560116] as the compound, how does the Kd [3] read?
A: The Kd was 0.67 µM.

Q: What does the source list for `COc1cc2ncn(-c3cc(OCC4CCCO4)c(C(N)=O)s3)c2cc1OC` (centres unmarked) [GSK204607]?
A: Kd (SIK2): > 10 µM; Kd (SLK): > 10 µM
